The source of these data is PubChem BioAssay (NCATS).

Inconclusive results are not listed. Active and inactive are the calls of the source. The call rests on the fitted dose curve; in most records, active means well fitted cell-killing curve with a large enough effect; inconclusive means small, poorly fitted or top-dose-only effect, or effect the other way; inactive means no such curve, though single readings can be large or run the other way.
Potency means the concentration at half of the fitted maximal effect.

This experiment is described as follows: Viability qHTS for spleen associated tyrosine kinase inhibitor (SYKi) drug resistant MV4-11 cells (AID 1963824). Further: nearly all actives have a fitted effect of over 35% in size. The following applies: SYKi-resistant MV4-11 viability, CellTiter-Glo, 72 h; series mostly up to 45 µM; viability, % of control: at the top concentration. The gist of the method: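 CellTiter-Glo luminescence, read 10 min after reagent addition, reports viability after a 72 hr compound exposure. Cells are an MV4-11 line made resistant to SYK inhibition, seeded at 500 per well onto compound-containing plates.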
(Quantitative high-throughput screening tests each substance at several concentrations.)
On to `CC(=O)O[C@H]1CC[C@@]2(CI)C(=CC[C@@H]3[C@@H]2CC[C@]2(C)C(=O)CC[C@@H]32)C1`, for which the Potency is 20.6 µM (active).
The same measure, in the same setting: the value for `C[C@]12CC[C@@H](O[C@@H]3O[C@H](CO)[C@@H](O)[C@H](O)[C@H]3O)C[C@@]1(O)CCC1C2CC[C@]2(C)[C@@H](C3=CC(=O)OC3)CC[C@]12O` (stereo partly drawn) was 0.0632 µM (active); that for `CC1=CC2/C=C(\C)CCC(O)C3OC(C)(C)OC3CC(=O)OC23C(=O)NC(CC(C)C)C3C1C` (stereo not drawn) was 12.6 µM (active); that for `CC(=O)O[C@H]1C(=O)[C@]2(C)C(O)C[C@H]3OC[C@@]3(OC(C)=O)[C@H]2[C@H](OC(=O)c2ccccc2)[C@]2(O)C[C@H](O)C(C)=C1C2(C)C` (stereo partly drawn) was 6.85 µM (active).
The same measure, in the same setting: in the case of `COC(=O)[C@]12CCC(C)(C)C[C@@H]1[C@@H]1C(=O)C=C3[C@]4(C)C=C(C#N)C(=O)C(C)(C)[C@@H]4CC[C@@]3(C)[C@]1(C)CC2` it was 0.326 µM (active); in that of `C[C@H]1O[C@@H](O[C@H]2CC[C@]3(CO)C4CC[C@]5(C)[C@@H](C6=CC(=O)OC6)CC[C@]5(O)[C@@H]4CC[C@H]3C2)[C@H](O)[C@H](O)[C@@H]1O[C@@H]1O[C@H](CO)[C@@H](O)[C@H](O)[C@H]1O` (stereo partly drawn), 0.544 µM (active).
Take `CCC(C)C1NC(=O)C(C(C)=O)=C1O` (stereo not drawn): the Potency is 29.8 µM (active).
Still for that read-out and setting: in the case of `CC(=O)O[C@H]1CC[C@H]2[C@@H]3CC[C@H]4CC(=O)C=C(C)[C@]4(C)[C@H]3CC[C@]12C` it was 11.6 µM (active); in that of `CCCCCOc1cc2c(cc1-c1cc(/C=C/C(=O)O)ccc1O)C(C)(C)CCC2(C)C`, 23.1 µM (active); in that of `CC(=O)OC[C@]12C[C@H](O)C(C)=C[C@H]1O[C@@H]1[C@H](O)[C@@H](O)[C@@]2(C)[C@]12CO2`, 0.805 µM (active).
On the same count and under the same terms, in the case of `O=C(C[C@@H]1NCCC[C@H]1O)Cn1cnc2ccccc2c1=O` it was 0.231 µM (active); in that of `C=C1[C@@H](O)[C@]2(O)OC[C@]34C2[C@]2(C)C(C[C@H]3OC(=O)[C@H](O)[C@@]14O)C(C)=CC(=O)[C@H]2O` (stereo partly drawn), 3.17 µM (active).
As to `CO[C@H]1[C@H](O)[C@H](O[C@H]2CC[C@]3(C=O)C4CC[C@]5(C)[C@H](C6=CC(=O)OC6)CC[C@]5(O)C4CC[C@@H]3C2)O[C@@H](C)[C@@H]1O` (stereo partly drawn), the Potency is 0.02 µM (active).
Consider `CC1=CC2(O)/C=C/C(C)(O)C(O)C(O)/C=C/C(=O)OC23C(=O)NC(CC(C)C)C3C1C` (stereo not drawn), for which the “viability, % of control” value is 83% [at 17.3 µM] (inactive).
Take `C/C=C(\C)C(=O)OC1C2C3(C)CCC(OC4CC(OC)C(OC5OC(C)C(O)C(OC)C5O)C(C)O4)CC3CCC23OC32CCC(C(C)=O)C2(C)C1OC(=O)/C(C)=C/C` (stereo not drawn): the Potency is 3.9 µM (active).
As for `CCCCN1[C@@H]2CC[C@H]1CC(OC(c1ccc(F)cc1)c1ccc(F)cc1)C2` (stereo partly drawn), the Potency is 8.2 µM (active).
The same measure, in the same setting: the value for `CC(=O)C1CCC2C3CCC4C[C@@H](O)CCC4(C)C3CCC12C` (stereo partly drawn) was 14.6 µM (active); that for `COC1(C[S@@](=O)c2ccccc2)CCN(CCc2c[nH]c3ccc(F)cc23)CC1` was 20.6 µM (active).
On to `C1=C(c2cnc[nH]2)c2ccsc2CC1`, for which the “viability, % of control” value is 72% (inactive).
`C/C=C1/CN2CC[C@]34C(=Nc5ccccc53)[C@@H]2C[C@@H]1[C@H]4C(=O)OC`: the Potency was 2.27 µM (active).
Turning to `C[C@]12CC[C@H](OC3OC(CO)C(O)C(O)C3OC3OC(CO)C(O)C(O)C3O)C[C@@H]1CC[C@@H]1C2CC[C@]2(C)[C@@H](C3=CC(=O)OC3)CC[C@]12O` (stereo partly drawn), the Potency was 5.44 µM (active).
Still for that read-out and setting: the value for `C=C1[C@@H](C)C2[C@H](Cc3ccccc3)NC(=O)[C@@]23C(/C=C/C[C@H](C)C[C@@](C)(O)/C=C/[C@@H]3OC(C)=O)[C@@H]1O` (stereo partly drawn) was 0.92 µM (active).
On the same count and under the same terms, in the case of `C/C=C(\C)C(=O)N[C@@H](c1ccccc1)[C@@H](O)C(=O)O[C@H]1C[C@@]2(O)[C@@H](OC(=O)c3ccccc3)[C@@H]3[C@]4(OC(C)=O)CO[C@@H]4C[C@H](O)[C@@]3(C)C(=O)[C@H](OC(C)=O)C(=C1C)C2(C)C` it was 0.0235 µM (active); in that of `Cc1ccc(-n2nccn2)c(C(=O)N2CCN(c3nc4cc(Cl)ccc4o3)CCC2C)c1` (stereo not drawn), 9.2 µM (active).
Still for that read-out and setting: the value for `CC(=O)OC[C@]12C[C@H](OC(=O)CC(C)C)C(C)=C[C@H]1O[C@@H]1[C@H](O)[C@@H](O)[C@@]2(C)[C@]12CO2` was 0.0089 µM (active).
For `C/C=C(\C)C(=O)O[C@H]1[C@H](OC(C)=O)[C@]2(CO)[C@H](O)[C@H](O)[C@]3(C)C(=CCC4[C@@]5(C)CC[C@H](O[C@@H]6O[C@H](C(=O)O)[C@@H](O)[C@H](O[C@@H]7OC[C@H](O)[C@H](O[C@@H]8OC[C@H](O)[C@H](O)[C@H]8O)[C@H]7O)[C@H]6O[C@@H]6O[C@H](CO)[C@@H](O)[C@H](O)[C@H]6O)C(C)(C)C5CC[C@]43C)[C@@H]2CC1(C)C` (stereo partly drawn), the viability, % of control was 68.2% [at 9.25 µM] (inactive).
On to `C#CC1(O)CCC2C3CCC4=CC(=O)CCC4=C3C=CC21C` (stereo not drawn), for which the Potency is 18.4 µM (active).
With `C#CCO[C@H]1CN2CCC1CC2`, the “viability, % of control” value was 94.2% (inactive).
The same measure, in the same setting: the value for `C[C@@]12C[C@@H](c3ccoc3)OC(=O)C1CC[C@]1(C)[C@H]2[C@H]2C=C[C@]1(O)C(=O)O2` (stereo partly drawn) was 92.1% (inactive); that for `COc1cc2c(cc1O)C1(C)CCC(O)C(C)(C)C1CC2=O` (stereo not drawn) was 85% (inactive).
As for `CCOC(=O)C1(CCc2ccccc2)CCN(Cc2ccc(NC(C)=O)cc2)CC1`, the Potency is 23.1 µM (active).
Still for that read-out and setting: the value for `CC(=O)OC[C@]12C[C@H](OC(=O)CC(C)C)C(C)=C[C@H]1O[C@@H]1[C@H](O)C[C@@]2(C)[C@]12CO2` was 0.282 µM (active); that for `C#C[C@]1(O)CC[C@H]2[C@@H]3CC[C@H]4Cc5nc6nc7ccccc7n6cc5C[C@]4(C)[C@H]3CC[C@@]21C` was 7.31 µM (active); that for `Nc1ccc(Sc2ccc(N)cc2)cc1` was 43.3 µM (active).
On the same count and under the same terms, the value for `CN1CCc2cc3c(cc2[C@H]1[C@@H]1OC(=O)c2c1ccc1c2OCO1)OCO3` was 6.51 µM (active); that for `O=C1NC(=O)c2c1c1c3ccccc3[nH]c1c1[nH]c3ccccc3c21` was 0.0517 µM (active).
On to `CC1=C2C(=O)C3[C@@H](CC=C4C[C@@H](O)CC[C@@]43C)[C@@H]2CC[C@]12O[C@@H]1C[C@H](C)CN[C@H]1[C@H]2C` (stereo partly drawn), for which the “viability, % of control” value was 67.5% [at 17.3 µM] (inactive).
Turning to `Oc1ccc2c(c1)C13CCCC[C@H]1[C@@H](C2)N(CC1CCC1)CC3`, the Potency was 10.3 µM (active).
